Experimental data reported in PubChem BioAssay (NCATS).
Values joined by “and” are separate entries in the source; they are usually repeats but may differ in a detail not shown here. Equal entries are not always repeated. Unmarked numbers belong to inactive results. Records with an inconclusive call do not appear. Active and inactive are the calls of the source. Unless noted, calls come from the whole dose curve; as a rule, active = well fitted curve in the direction sought with a large enough effect; inconclusive = small, poorly fitted or top-dose-only effect, or another doubt; inactive = no such curve, though single readings can be large; an effect the other way counts as inactive or inconclusive.

How the values were obtained:
astro = control astrocytes; assay: Drug repurposing screens with cells derived from glioblastoma tumor samples (AID 1345199); details: viability, ATP luminescence, 48 h; series mostly up to 45.9 µM; note: nearly all actives have a fitted effect of over 40% in size; note: potency is the fitted concentration of half-maximal effect
Method in brief: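 Primary testing used CD133+ neurospheres from four GBM patients, seven concentrations, 48 h exposure and ATP-based viability; confirmation added three slower-growing patient lines.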

[1] = target: Nuclear receptor subfamily 1 group I member 2 (Rattus norvegicus) (UniProt Q9R1A7); assay: qHTS assay for small molecule activators of the rat pregnane X receptor (rPXR) signaling pathway (AID 651751; call rule not given here; note: 0% is about no effect); details: rPXR reporter cells, luciferase (One-Glo), 24 h
[2] = qHTS assay for small molecule activators of the human pregnane X receptor (PXR) signaling pathway (AID 720659; call rule not given here; note: 0% is about no effect); details: DPX-2 HepG2 CYP3A4-luciferase, 24 h; series mostly up to 92.3 µM
[3] = qHTS assay to identify inhibitors of the type 1 interferon - major histocompatibility complex class I in skeletal muscle: Counter screen cell viability and HiBit confirmation (AID 1347412); details: iHSKM muscle cells + IFN-b, HiBiT or CellTiter-Glo, 24 h; for activity change, negative = inhibition: at 45.9 µM (top of the series); note: potency is the fitted concentration of half-maximal effect; for activity change, negative = inhibition: % is set by controls: 0 for no effect and ±100 for the full control effect; for all read-outs here: nearly all actives have a fitted effect of over 60% in size
Method in brief: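 After 24 h with human IFN-beta (4 ng/ml) and compound titrations (top 46 uM final, 1:3, 12 points), HLA-B HiBit myoblasts were lysed for either Nano-Glo HiBiT luminescence or CellTiter Glo viability on paired plates.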

Sequence of Nuclear receptor subfamily 1 group I member 2 (Rattus norvegicus) (Q9R1A7 whole entry, looked up): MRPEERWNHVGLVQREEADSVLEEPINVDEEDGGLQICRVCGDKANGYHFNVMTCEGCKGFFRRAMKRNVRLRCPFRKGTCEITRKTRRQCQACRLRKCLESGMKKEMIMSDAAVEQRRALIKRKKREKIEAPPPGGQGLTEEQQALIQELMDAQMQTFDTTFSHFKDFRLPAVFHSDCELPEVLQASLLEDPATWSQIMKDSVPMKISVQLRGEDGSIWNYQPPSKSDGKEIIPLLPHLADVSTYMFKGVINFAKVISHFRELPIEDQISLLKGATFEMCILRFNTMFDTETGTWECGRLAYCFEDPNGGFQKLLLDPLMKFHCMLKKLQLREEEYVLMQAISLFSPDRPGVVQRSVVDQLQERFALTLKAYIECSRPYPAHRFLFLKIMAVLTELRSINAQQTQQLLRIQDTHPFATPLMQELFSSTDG

Compound: CC1=CCC(C(C)(C)O)CC1 (stereo unspecified)
- Potency (astro): inactive
- max response [1]: -0.27%
- outcome [2]: inactive

Compound: CCCCC/C=C\C/C=C\CCCCCCCC(=O)O
- Potency (astro): inactive
- max response [1]: 6.19% and -3.59%
- outcome [2]: inactive

Compound: CO[C@H]1C=CO[C@@]2(C)Oc3c(C)c(O)c4c(O)c(c5c(nc6cc(C)ccn65)c4c3C2=O)NC(=O)/C(C)=C\C=C[C@H](C)[C@H](O)[C@@H](C)[C@@H](O)[C@@H](C)[C@H](OC(C)=O)[C@@H]1C
- Potency (astro): inactive

Compound: Cc1ccccc1
- Potency (astro): inactive
- max response [1]: -1.25% and 0.145%
- outcome [2]: inactive

Compound: CO[C@H]1C[C@@H]2CC[C@@H](C)[C@@](O)(O2)C(=O)C(=O)N2CCCC[C@H]2C(=O)O[C@H]([C@H](C)C[C@@H]2CC[C@@H](OCCO)[C@H](OC)C2)CC(=O)[C@H](C)/C=C(\C)[C@@H](O)[C@@H](OC)C(=O)[C@H](C)C[C@H](C)/C=C/C=C/C=C/1C
- Potency (astro): 25.1 µM (active)

Compound: CN(C)C/C=C/C(=O)Nc1ccc(C(=O)Nc2cccc(Nc3ncc(Cl)c(-c4c[nH]c5ccccc45)n3)c2)cc1
- Potency ([3]; HiBiT): 0.442 µM (active)
- activity change, negative = inhibition ([3]; Viability): -19.3%

Compound: Nc1ccn([C@H]2CS[C@@H](CO)O2)c(=O)n1
- Potency (astro): inactive
- outcome [2]: inactive

Compound: COc1cc(N2CCC(N(C)C)CC2)ccc1Nc1ncc(Cl)c(Nc2ccccc2P(C)(C)=O)n1
- Potency ([3]; HiBiT): 3.13 µM (active)

Compound: CCCCCCCC/C=C\CCCCCCCC(=O)O
- Potency (astro): inactive
- max response [1]: 0.673% and 2.82%
- outcome [2]: inactive

Compound: O=C(O)CCC(=O)C(=O)O
- Potency (astro): inactive
- max response [1]: 0.868%
- outcome [2]: inactive

Compound: CCCCC(C)(O)C/C=C/[C@H]1[C@H](O)CC(=O)[C@@H]1CCCCCCC(=O)OC (stereo partly specified)
- Potency (astro): inactive

Compound: CC(O)CO (stereo unspecified)
- Potency (astro): inactive
- max response [1]: -2.73% and 0.891%
- outcome [2]: inactive

Compound: C[C@]12O[C@H](C[C@]1(O)CO)n1c3ccccc3c3c4c(c5c6ccccc6n2c5c31)CNC4=O
- Potency (astro): 0.447 µM (active)

Compound: COc1cc2c(Nc3ccc(Cl)c(Cl)c3F)ncnc2cc1OCC1C[C@@H]2CN(C)C[C@@H]2C1 (stereo partly specified)
- Potency ([3]; HiBiT): 19.8 µM (active)
- Potency ([3]; Viability): 17.6 µM (active)

Compound: CNC(=O)c1ccc(Nc2ncc(C(F)(F)F)c(NCc3nccnc3N(C)S(C)(=O)=O)n2)cc1
- Potency ([3]; HiBiT): 3.52 µM (active)
- activity change, negative = inhibition ([3]; Viability): -7.39%

Compound: CCC(=O)O[C@@H]1CC(=O)O[C@H](C)C/C=C/C=C/[C@H](O)[C@H](C)C[C@H](CC=O)[C@H](O[C@@H]2O[C@H](C)[C@@H](O[C@H]3C[C@@](C)(O)[C@@H](OC(=O)CC)[C@H](C)O3)[C@H](N(C)C)[C@H]2O)[C@H]1OC
- Potency (astro): inactive

Compound: CCC(=O)O[C@]1(C(=O)CCl)[C@@H](C)C[C@H]2[C@@H]3C[C@H](F)C4=CC(=O)C=C[C@]4(C)[C@@]3(F)[C@@H](O)C[C@@]21C
- Potency (astro): inactive

Compound: CC(C(=O)O)c1ccc(N2Cc3ccccc3C2=O)cc1 (stereo unspecified)
- Potency (astro): 10 µM (active)

Compound: O=C1C(=O)c2ncccc2-c2cccnc21
- Potency (astro): 0.562 µM (active)

Compound: CC[C@@]1(O)C(=O)OCc2c1cc1n(c2=O)Cc2cc3c([N+](=O)[O-])cccc3nc2-1
- Potency (astro): 1.26 µM (active)

Compound: CCCCCCCC(=O)O
- Potency (astro): inactive
- max response [1]: 2.58% and -1.34%
- outcome [2]: inactive

Compound: C[C@@H]1CCN(C(=O)CC#N)C[C@@H]1N(C)c1ncnc2[nH]ccc12
- activity change, negative = inhibition ([3]; Viability): -5.51%

Compound: CCCCC(CC)COC(=O)CC(C(=O)OCC(CC)CCCC)S(=O)(=O)O (stereo unspecified)
- Potency (astro): inactive
- max response [1]: 6.97%

Compound: CCOC(C)=O
- Potency (astro): inactive
- outcome [2]: inactive

Compound: O=C(O)CN(CCN(CC(=O)O)CC(=O)O)CC(=O)O
- Potency (astro): inactive
- max response [1]: 0.191% and 7.12%

Compound: IC(I)I
- Potency (astro): inactive
- max response [1]: 0.127% and 1.54%
- outcome [2]: inactive

Compound: CC1=C2[C@@H]([C@H](C)CC[C@H]2/C=C(\C)C(=O)O)[C@H](O)C1
- max response [1]: -1.26%
- outcome [2]: inactive

Compound: CC(C)=O
- Potency (astro): inactive
- max response [1]: 2.78%
- outcome [2]: inactive

Compound: Cc1cc(Nc2ncc(Cl)c(Nc3ccccc3S(=O)(=O)C(C)C)n2)c(OC(C)C)cc1C1CCNCC1
- Potency ([3]; Viability): 27.9 µM (active)

Compound: CCOc1cc2ncc(C#N)c(Nc3ccc(OCc4ccccn4)c(Cl)c3)c2cc1NC(=O)/C=C/CN(C)C
- Potency ([3]; HiBiT): 1.57 µM (active)

Compound: CC(=O)c1cnc2ccc(-c3cc(Cl)c(O)c(Cl)c3)nc2c1NC1CCC(CN(C)C)CC1 (stereo unspecified)
- Potency ([3]; HiBiT): 0.0991 µM (active)
- activity change, negative = inhibition ([3]; Viability): -15.7%

Compound: C=C1CC[C@@H]2[C@](C)(CO)[C@H](O)CC[C@@]2(C)[C@@H]1C/C=C1/C(=O)OC[C@H]1O
- Potency (astro): 25.1 µM (active)
- Potency ([3]; HiBiT): 12.5 µM (active)
- activity change, negative = inhibition ([3]; Viability): -7.87%

Compound: C#CCOc1ccc2c(C)cc(=O)oc2c1
- Potency (astro): inactive

Compound: NS(=O)(=O)OC[C@@H]1C[C@@H](n2ccc3c(N[C@H]4CCc5ccccc54)ncnc32)C[C@@H]1O
- activity change, negative = inhibition ([3]; Viability): -12.3%

Compound: O=CCCCC=O
- Potency (astro): inactive
- max response [1]: 2.91%
- outcome [2]: inactive
